The results in this text go back to PubChem BioAssay (Tox21).

“And” between values parts separate entries of the source, which are not always exact repeats. Identical values can stand only once. Inconclusive results are not listed. The source made the active and inactive calls. Unless noted, the call rests on the fitted dose curve; in most records, active means well fitted curve in the direction sought with a large enough effect in the repeat runs; inconclusive means weak or mixed curves; inactive means no such curve, though single readings can be large; an effect the other way counts as inactive or inconclusive.

Experiment [1] has as its target Estrogen receptor beta (Homo sapiens) (UniProt Q92731). Put plainly: qHTS assay to identify small molecule antagonists of the estrogen receptor beta (ER-beta) signaling pathway (AID 1259378; active means well fitted inhibition curve with a large enough effect in the signal ratio in the repeat runs, not every such curve was filed as active; the % refers to the signal ratio; further: potency means the concentration at half of the fitted maximal effect). The method, boiled down:
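ER-beta-UAS-bla HEK293T cells in 2% charcoal-stripped FBS medium treated with compound plus 1nM final 17-beta-estradiol for 16 hr at 37C. Beta-lactamase reporter read by FRET substrate fluorescence after 2 hours at room temperature.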
A general note: Quantitative high-throughput screening tests each substance at several concentrations.

A short description of experiment [2]: qHTS assay to identify small molecule agonists of the androgen receptor (AR) signaling pathway in the presence of an antagonist - cell viability counter screen (AID 1259379).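 Further: MDA-kb2 human breast cancer cells carrying an MMTV luciferase reporter; series mostly up to about 92 µM; nearly all actives have a fitted effect of over 25% in size.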 In a few lines:
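Counter screen for cell viability run in parallel with the AR agonist-mode luciferase assay. MDA-kb2 cells were co-treated with nilutamide (3.0uM final) and compounds, then incubated 16 hr at 37C, and CellTiter-Fluor fluorescence was measured.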

The nature of experiment [3]: qHTS assay to identify small molecule agonists of the estrogen receptor beta (ER-beta) signaling pathway - cell viability counter screen (AID 1259380). Further: nearly all actives have a fitted effect of over 30% in size. Further: potency means the concentration at half of the fitted maximal effect. In a few lines: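 In this qHTS counter screen, HEK293T cells carrying an ER-beta/UAS beta-lactamase reporter, grown in 2% charcoal-stripped FBS, received compound for 16 hr; ATP-based CellTiter-Glo luminescence was then read after 30 min at room temperature.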

Experiment [4] in a line: qHTS assay to identify small molecule antagonists of the estrogen receptor beta (ER-beta) signaling pathway - cell viability counter screen (AID 1259382). Further: series mostly up to about 92 µM; nearly all actives have a fitted effect of over 55% in size. In a few lines:
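HEK293T ER-beta-UAS-bla, 2% charcoal-stripped FBS; compounds + 1nM E2 16 hr 37C; CellTiter-Glo luminescence, 30 min RT.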

For experiment [5], the target named is Estrogen receptor (Homo sapiens) (UniProt P03372). The experiment can be described thus: qHTS assay to identify small molecule agonists of the estrogen receptor alpha (ER-alpha) signaling pathway in the presence of an antagonist (AID 1259383; calls by dose curve; further: top concentration of the series differs between compounds; nearly all actives have a fitted effect of over 15% in size). The method, boiled down:
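ER-alpha agonism measured under antagonist challenge: 10.0nM ICI-182,780 (final) plus compound, 15 concentrations, 22hr, VM7Luc4E2 ERE-luciferase cells. Read by luminescence.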

The nature of experiment [6]: qHTS assay to identify small molecule agonists of the estrogen receptor alpha (ER-alpha) signaling pathway in the presence of an antagonist - cell viability counter screen (AID 1259386).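 Further: series mostly up to about 92 µM; cells exposed to compounds for 22 h at 37 °C before the viability read; nearly all actives have a fitted effect of over 30% in size.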 The method, boiled down: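 Steps: 5-day stripped-FBS culture; seed and incubate 24hr; add ICI-182,780 (10.0nM final); pin 15-point compound titration; incubate 22hr at 37C; add CellTiter-Fluor at 21hr; read fluorescence.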

A short description of experiment [7]: qHTS assay to identify small molecule antagonists of the progesterone receptor (PR) signaling pathway - cell viability counter screen (AID 1346798). Further: series mostly up to about 92 µM; nearly all actives have a fitted effect of over 50% in size. The method, boiled down:
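Counter screen for cytotoxicity: viability of PR-UAS-bla HEK293T cells was measured with CellTiter-Glo luminescence following 16 hr compound exposure in the presence of R5020.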

Experiment [8] can be described thus: qHTS assay to identify small molecule agonists of the progesterone receptor (PR) signaling pathway - cell viability counter screen (AID 1346799; calls by dose curve; further: nearly all actives have a fitted effect of over 45% in size; further: potency means the concentration at half of the fitted maximal effect). In a few lines: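 Cells (PR-UAS-bla HEK293T) are plated at 3,000/well in 2% charcoal-stripped FBS medium, rested 6 hr, dosed and incubated 16 hr at 37C. CellTiter-Glo is then added and luminescence measured after 30 min at room temperature.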

Experiment [9] in a line: qHTS assay to identify small molecule antagonists of the TGF-beta/Smad signaling pathway - cell viability counter screen (AID 1346824). Further: nearly all actives have a fitted effect of over 50% in size. In a few lines: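 SBE-bla HEK 293T cells, incubated overnight, then compound plus 0.25 ng/mL TGF-beta1 (stock added) for 5 hr at 37 C. Viability was read in the same wells by CellTiter-Glo luminescence after 30 min at room temperature.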

Experiment [10] can be described thus: qHTS assay to identify small molecule agonists of the TGF-beta/Smad signaling pathway - cell viability counter screen (AID 1346829). Further: nearly all actives have a fitted effect of over 45% in size. Further: potency means the concentration at half of the fitted maximal effect. In a few lines:
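Compound-treated SBE-bla HEK 293T cells (5 hr, 37 C) were assessed for viability with CellTiter-Glo in parallel with the reporter read.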

A short description of experiment [11]: qHTS assay to identify small molecule agonists of the TGF-beta/Smad signaling pathway (AID 1346859; active means well fitted activation curve with a large enough effect in the signal ratio in the repeat runs, not every such curve was filed as active; the % refers to the signal ratio; further: series mostly up to about 77 µM). In a few lines: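 Reporter line: HEK 293T with stably integrated SBE-controlled beta-lactamase. Compound exposure lasts 5 hr at 37 C and 5% CO2; substrate loading follows for 2 hr at room temperature, with emission read at 460 and 530 nm.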
Experiment [12] in a line: Human pregnane X receptor (PXR) small molecule agonists, qHTS cell viability counter screen (AID 1346977). Further: nearly all actives have a fitted effect of over 50% in size. In a few lines:
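Cytotoxicity counter screen run in the same wells as the PXR luciferase assay, using PXR-Luc HepG2 cells in charcoal-stripped serum medium. Viability: CellTiter-Fluor fluorescence after 24hr compound treatment.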

Experiment [13] in a line: Caspase-3/7 induction in HepG2 cells by small molecules, qHTS assay (AID 1346978). Further: nearly all actives have a fitted effect of over 15% in size. The method, boiled down:
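Wild-type HepG2 cells, 2,000/well, settled 5 hr at 37 C and 5% CO2, then compound-treated for 17 hr; caspase-3/7 activity read by luminescent Caspase-Glo 3/7 after 30 min at room temperature.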

Experiment [14] is described as follows: qHTS assay to identify small molecule agonists or antagonists of the thyroid stimulating hormone receptor (TSHR) signaling pathway - wild type cell line counter screen (AID 1259384; calls by dose curve). The method, boiled down: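 Wild-type Hek293 cells, 800/well, 18 h at 37C, then compound with Ro20-1724 for 30 min RT. cAMP by HTRF (cAMP-d2/anti-cAMP cryptate), 1 h RT, fluorescence read. 15 concentrations, triplicates.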

Experiment [15] deals with Thyrotropin receptor (Homo sapiens) (UniProt P16473). The experiment can be described thus: qHTS assay to identify small molecule antagonists of the thyroid stimulating hormone receptor (TSHR) signaling pathway (AID 1259385; calls by dose curve; further: nearly all actives have a fitted effect of over 20% in size). The method, boiled down: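 TSHR-HEK293 cells (800/well) plated 18 h, then compounds with Ro20-1724 and TSH at 1.5 ng/mL final, 30 min at room temperature. cAMP quantified by HTRF (cAMP-d2/anti-cAMP-cryptate, 1 h); 15 concentrations in triplicate.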

The target in experiment [16] is Thyrotropin-releasing hormone receptor (Homo sapiens) (UniProt P34981). Put plainly: qHTS assay to identify small molecule antagonists of the thyrotropin-releasing hormone receptor (TRHR) signaling pathway (AID 1346877; active means well fitted inhibition curve with a large enough effect in the repeat runs, not every such curve was filed as active; further: series mostly up to about 51 µM). The method, boiled down: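 Human TRHR in HEK293 cells; inhibition of the intracellular calcium rise triggered by 1 nM TRH was followed by fluorescence over 3 min. Compounds were run at 15 concentrations, three replicates each.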

For experiment [17] the target is unchanged. Put plainly: qHTS assay to identify small molecule agonists of the thyrotropin-releasing hormone receptor (TRHR) signaling pathway (AID 1346891; calls by dose curve;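 further: HEK293 cells expressing TRHR with calcium dye readout; series mostly up to about 58 µM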). The method, boiled down: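 Cells: TRHR-Hek293, seeded and incubated 18 h. Dye loading: 2 h at 37 °C. Compound added from DMSO stock by pin tool. Read-out: kinetic calcium fluorescence over 3 min.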
The target in experiment [18] is Androgen receptor (Homo sapiens) (UniProt P10275). The experiment can be described thus: qHTS assay to identify small molecule agonists of the androgen receptor (AR) signaling pathway in the presence of an antagonist (AID 1259381; calls by dose curve; further: nearly all actives have a fitted effect of over 15% in size). In a few lines: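 AR antagonist background: nilutamide 3.0uM final. Cell line: MDA-kb2, MMTV-driven luciferase, responsive to both AR and GR. Exposure 16hr, 37C, no CO2; ONE-Glo luminescence.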

Experiment [19] has as its target Progesterone receptor (Homo sapiens) (UniProt P06401). The experiment can be described thus: qHTS assay to identify small molecule agonists of the progesterone receptor (PR) signaling pathway (AID 1346784; calls by dose curve; further: nearly all actives have a fitted effect of over 30% in size). In a few lines:
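Cells (PR-UAS-bla HEK 293T, GripTite) were plated in assay medium containing 2% charcoal-stripped FBS and incubated 6 hr. Test compounds in DMSO were added for 16 hr at 37C. FRET substrate was then loaded for 2 hr at room temperature before fluorescence reading.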

Experiment [20] has the same target. Put plainly: qHTS assay to identify small molecule antagonists of the progesterone receptor (PR) signaling pathway (AID 1346795; active means well fitted inhibition curve with a large enough effect in the signal ratio in the repeat runs, not every such curve was filed as active; the % refers to the signal ratio; further: potency means the concentration at half of the fitted maximal effect). In a few lines: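 Antagonist mode: compounds tested against 1 nM (final) promegestone stimulation in HEK293T cells expressing PR-UAS-bla reporter, 16 hr at 37C, 5% CO2; beta-lactamase activity detected via B/G FRET substrate after 2 hr at room temperature.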

Sequence of Estrogen receptor beta (Homo sapiens) (Q92731 whole entry, looked up): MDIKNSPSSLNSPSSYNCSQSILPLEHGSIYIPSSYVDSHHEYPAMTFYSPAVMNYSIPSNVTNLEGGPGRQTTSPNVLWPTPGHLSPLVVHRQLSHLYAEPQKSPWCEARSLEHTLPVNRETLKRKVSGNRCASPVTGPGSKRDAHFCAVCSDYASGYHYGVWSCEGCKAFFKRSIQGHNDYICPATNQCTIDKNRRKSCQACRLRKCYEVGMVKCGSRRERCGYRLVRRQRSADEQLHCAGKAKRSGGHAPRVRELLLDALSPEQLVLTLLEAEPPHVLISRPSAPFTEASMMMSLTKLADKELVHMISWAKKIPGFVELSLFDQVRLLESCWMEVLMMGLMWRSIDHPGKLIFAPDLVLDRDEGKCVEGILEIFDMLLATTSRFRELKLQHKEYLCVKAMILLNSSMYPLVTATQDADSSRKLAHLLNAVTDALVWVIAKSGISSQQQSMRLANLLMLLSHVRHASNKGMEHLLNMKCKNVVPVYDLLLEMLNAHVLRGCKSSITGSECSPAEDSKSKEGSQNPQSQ
Sequence of Estrogen receptor (Homo sapiens) (P03372 whole entry, looked up): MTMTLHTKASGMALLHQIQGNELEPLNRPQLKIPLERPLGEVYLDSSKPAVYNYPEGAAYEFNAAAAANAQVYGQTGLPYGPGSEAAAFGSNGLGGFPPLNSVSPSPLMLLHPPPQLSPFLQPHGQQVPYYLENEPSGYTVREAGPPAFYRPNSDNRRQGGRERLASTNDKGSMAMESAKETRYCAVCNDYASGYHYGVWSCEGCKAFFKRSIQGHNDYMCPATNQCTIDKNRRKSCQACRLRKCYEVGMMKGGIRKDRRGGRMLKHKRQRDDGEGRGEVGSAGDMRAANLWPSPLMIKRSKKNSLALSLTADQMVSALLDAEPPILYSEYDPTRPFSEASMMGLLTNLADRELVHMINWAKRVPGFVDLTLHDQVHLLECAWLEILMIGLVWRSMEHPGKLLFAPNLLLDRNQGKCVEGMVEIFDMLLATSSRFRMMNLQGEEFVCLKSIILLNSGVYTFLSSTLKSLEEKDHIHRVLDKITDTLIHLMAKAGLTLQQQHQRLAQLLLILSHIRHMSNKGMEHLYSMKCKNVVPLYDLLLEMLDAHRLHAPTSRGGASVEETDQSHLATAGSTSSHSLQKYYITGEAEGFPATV
Sequence of Thyrotropin-releasing hormone receptor (Homo sapiens) (P34981 whole entry, looked up): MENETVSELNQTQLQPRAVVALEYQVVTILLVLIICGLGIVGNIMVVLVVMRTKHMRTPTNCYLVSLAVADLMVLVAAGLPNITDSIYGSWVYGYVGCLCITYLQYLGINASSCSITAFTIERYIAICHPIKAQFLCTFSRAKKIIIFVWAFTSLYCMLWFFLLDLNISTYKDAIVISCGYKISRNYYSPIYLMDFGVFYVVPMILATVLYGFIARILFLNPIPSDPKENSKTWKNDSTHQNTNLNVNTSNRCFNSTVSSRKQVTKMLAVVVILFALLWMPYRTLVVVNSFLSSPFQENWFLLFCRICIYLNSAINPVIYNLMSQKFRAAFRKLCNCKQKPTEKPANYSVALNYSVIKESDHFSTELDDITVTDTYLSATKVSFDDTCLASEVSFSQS
Sequence of Progesterone receptor (Homo sapiens) (P06401 whole entry, looked up): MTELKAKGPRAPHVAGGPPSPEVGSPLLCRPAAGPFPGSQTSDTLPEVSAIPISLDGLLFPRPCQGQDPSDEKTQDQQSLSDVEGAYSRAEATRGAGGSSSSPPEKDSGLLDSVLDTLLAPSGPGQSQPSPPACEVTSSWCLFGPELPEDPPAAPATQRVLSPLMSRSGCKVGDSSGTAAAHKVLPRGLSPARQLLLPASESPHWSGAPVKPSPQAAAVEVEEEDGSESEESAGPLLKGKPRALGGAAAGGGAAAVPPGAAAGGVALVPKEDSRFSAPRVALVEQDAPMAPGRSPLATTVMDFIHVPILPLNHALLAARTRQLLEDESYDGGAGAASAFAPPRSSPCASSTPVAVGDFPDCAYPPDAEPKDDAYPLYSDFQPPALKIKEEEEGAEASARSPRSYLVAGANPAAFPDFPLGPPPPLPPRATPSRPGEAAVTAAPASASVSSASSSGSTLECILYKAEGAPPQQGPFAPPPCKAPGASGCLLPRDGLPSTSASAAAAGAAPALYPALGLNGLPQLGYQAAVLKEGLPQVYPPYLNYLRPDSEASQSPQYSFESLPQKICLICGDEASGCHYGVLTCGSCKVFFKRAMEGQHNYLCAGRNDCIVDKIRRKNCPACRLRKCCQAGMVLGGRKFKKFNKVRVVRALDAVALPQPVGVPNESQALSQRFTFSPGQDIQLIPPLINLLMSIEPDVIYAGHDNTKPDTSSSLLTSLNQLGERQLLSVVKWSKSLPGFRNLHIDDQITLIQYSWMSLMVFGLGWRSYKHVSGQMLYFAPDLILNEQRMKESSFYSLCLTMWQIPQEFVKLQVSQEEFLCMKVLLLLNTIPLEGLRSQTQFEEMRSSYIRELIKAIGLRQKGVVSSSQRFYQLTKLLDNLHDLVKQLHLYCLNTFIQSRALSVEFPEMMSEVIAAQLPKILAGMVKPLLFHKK
Sequence of Thyrotropin receptor (Homo sapiens) (P16473 whole entry, looked up): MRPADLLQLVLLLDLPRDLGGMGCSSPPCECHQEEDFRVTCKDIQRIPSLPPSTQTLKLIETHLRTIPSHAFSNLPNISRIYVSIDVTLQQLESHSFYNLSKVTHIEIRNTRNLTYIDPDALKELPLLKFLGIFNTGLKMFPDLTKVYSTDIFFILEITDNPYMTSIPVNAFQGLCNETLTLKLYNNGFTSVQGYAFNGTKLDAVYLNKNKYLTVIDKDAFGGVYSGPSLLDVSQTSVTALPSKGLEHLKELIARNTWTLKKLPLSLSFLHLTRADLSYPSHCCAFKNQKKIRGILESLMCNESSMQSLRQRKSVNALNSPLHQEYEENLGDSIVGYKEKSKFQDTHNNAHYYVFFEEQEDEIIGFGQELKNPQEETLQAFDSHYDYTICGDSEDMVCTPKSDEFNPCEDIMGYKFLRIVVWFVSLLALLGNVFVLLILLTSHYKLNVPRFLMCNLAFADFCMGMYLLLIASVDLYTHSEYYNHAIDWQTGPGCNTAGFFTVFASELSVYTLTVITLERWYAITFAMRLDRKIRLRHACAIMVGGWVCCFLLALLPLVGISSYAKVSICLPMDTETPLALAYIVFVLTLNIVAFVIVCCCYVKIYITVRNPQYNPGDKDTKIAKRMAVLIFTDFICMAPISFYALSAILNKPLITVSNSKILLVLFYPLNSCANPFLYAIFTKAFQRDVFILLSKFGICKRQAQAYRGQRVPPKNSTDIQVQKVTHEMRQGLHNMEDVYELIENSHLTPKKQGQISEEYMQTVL
Sequence of Androgen receptor (Homo sapiens) (P10275 whole entry, looked up): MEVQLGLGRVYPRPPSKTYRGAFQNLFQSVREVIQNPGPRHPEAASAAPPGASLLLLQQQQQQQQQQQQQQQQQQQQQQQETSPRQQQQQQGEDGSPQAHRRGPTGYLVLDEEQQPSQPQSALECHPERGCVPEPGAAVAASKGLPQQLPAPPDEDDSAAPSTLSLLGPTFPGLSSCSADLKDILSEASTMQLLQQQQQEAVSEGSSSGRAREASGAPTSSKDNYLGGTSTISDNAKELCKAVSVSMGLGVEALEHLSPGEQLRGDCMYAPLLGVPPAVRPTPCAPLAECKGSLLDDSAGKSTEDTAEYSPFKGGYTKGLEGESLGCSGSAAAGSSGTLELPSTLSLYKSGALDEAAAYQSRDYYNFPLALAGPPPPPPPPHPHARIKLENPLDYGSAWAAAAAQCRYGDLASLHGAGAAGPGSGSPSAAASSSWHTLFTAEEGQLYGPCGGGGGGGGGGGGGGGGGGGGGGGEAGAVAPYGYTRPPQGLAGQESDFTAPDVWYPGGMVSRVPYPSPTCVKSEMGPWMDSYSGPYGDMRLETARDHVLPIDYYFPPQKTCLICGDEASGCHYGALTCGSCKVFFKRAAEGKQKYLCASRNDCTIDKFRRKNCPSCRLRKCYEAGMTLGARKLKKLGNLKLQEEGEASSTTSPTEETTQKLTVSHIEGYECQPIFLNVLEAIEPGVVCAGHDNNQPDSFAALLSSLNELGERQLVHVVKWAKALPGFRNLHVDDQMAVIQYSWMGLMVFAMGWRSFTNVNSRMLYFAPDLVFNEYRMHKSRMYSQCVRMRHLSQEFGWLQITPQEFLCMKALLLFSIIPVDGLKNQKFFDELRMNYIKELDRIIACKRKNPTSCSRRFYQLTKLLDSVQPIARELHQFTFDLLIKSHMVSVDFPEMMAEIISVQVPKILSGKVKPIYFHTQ

For `Cc1cc(C)c(C2=C(OC(=O)CC(C)(C)C)C3(CCCC3)OC2=O)c(C)c1`, the Potency entry in experiment [1], in experiment [2], in experiment [3], in experiment [4], in experiment [5] and in [6] was “inactive” each time. Moreover, the Potency result in [7], in experiment [8], in experiment [9], in experiment [10], in [12] and in [13] was “inactive” in each case. Further, the outcome in experiment [11] was inactive.
Turning to `CC(C)OC(=O)C(O)(c1ccc(Cl)cc1)c1ccc(Cl)cc1`, in experiment [1], the Potency is 30.6 µM (active). In addition, the Potency result in experiment [2], in experiment [3], in experiment [4], in [5], in experiment [15] and in [6] was “inactive” each time. Moreover, the Potency result in experiment [7], in experiment [9], in [10], in experiment [16], in experiment [17] and in experiment [13] was “inactive” each time. Moreover, the compound was called inactive in [14] and in experiment [11].
Take `N#Cc1ccccc1N`: the Potency result in experiment [1], in experiment [2], in experiment [3], in [18], in experiment [4] and in experiment [5] was “inactive” each time. Besides, the Potency entry in experiment [15], in experiment [6], in experiment [7], in experiment [8], in experiment [9] and in experiment [10] was “inactive” throughout. Also, the Potency result in experiment [16], in experiment [17], in experiment [12] and in experiment [13] was “inactive” throughout. For the same compound, the compound was called inactive in [14] and in experiment [11].
For `C=COCCCl`, the Potency result in experiment [1], in [2], in experiment [3], in experiment [18], in [4] and in [5] was “inactive” in each case. Besides, the Potency entry in experiment [6], in experiment [19], in experiment [20], in [7], in [8] and in experiment [9] was “inactive” each time. For the same compound, the Potency result in experiment [10], in experiment [16], in experiment [17], in [12] and in [13] was “inactive” throughout. Besides, the compound was classed as inactive in [14] and in experiment [11].
Regarding `ClC1=C(Cl)C2(Cl)C3C(Cl)C(Cl)CC3C1(Cl)C2(Cl)Cl` (stereo unspecified), the Potency in experiment [1] was 12.2 µM (active) and 27.3 µM (active); in [3] it was 43.1 µM (active) and 61.1 µM (active); in experiment [20], 4.31 µM (active) and 21.7 µM (active); in experiment [8], 48.4 µM (active) and 61.1 µM (active); in experiment [10], 48.8 µM (active). In addition, the Potency entry in experiment [2], in experiment [18], in [4], in [5], in experiment [19] and in experiment [7] was “inactive” each time. In addition, the Potency result in experiment [9], in experiment [16] and in [17] was “inactive” throughout. Also, the call in experiment [11] was inactive.
Turning to `COCC(=O)N(c1c(C)cccc1C)[C@H](C)C(=O)OC`, the Potency entry in [1], in experiment [2], in experiment [3], in [4], in [5] and in [15] was “inactive” each time. For the same compound, the Potency entry in experiment [6], in experiment [19], in [20], in experiment [7], in [8] and in [10] was “inactive” throughout. Also, the Potency entry in experiment [16], in experiment [17], in experiment [12] and in [13] was “inactive” throughout. Moreover, the compound was classed as inactive in experiment [14] and in experiment [11].
With `ClC1=C(Cl)[C@]2(Cl)[C@@H]3[C@@H](Cl)[C@H](Cl)C[C@@H]3[C@@]1(Cl)C2(Cl)Cl`, the Potency result in experiment [1], in [2], in [3], in [18], in experiment [4] and in [5] was “inactive” throughout. Further, the Potency entry in experiment [6], in experiment [19], in experiment [20], in [7], in experiment [8] and in experiment [9] was “inactive” each time. The Potency entry in experiment [10], in experiment [16], in experiment [17], in [12] and in experiment [13] was “inactive” each time. Besides, in experiment [11], the outcome was inactive.
